Source: paper PMC5540273 (PLoS ONE, 2017)

How the values were obtained:
Conditions in all cases: concentration: 1 μM, replicates: in singlicate; n = 1
BUB1 = tested on: BUB1
CAMK1B = tested on: CAMK1B
CAMK1D = tested on: CAMK1D
CAMK1G = tested on: CAMK1G
CAMK1 = tested on: CAMK1
CAMK2A = tested on: CAMK2A
CAMK2B = tested on: CAMK2B
CAMK2D = tested on: CAMK2D
CAMK2G = tested on: CAMK2G
CAMK4 = tested on: CAMK4
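Note: KINOMEscan kinase panel screen.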

SMILES | %Inh (BUB1) [%] | %Inh (CAMK1B) [%] | %Inh (CAMK1D) [%] | %Inh (CAMK1G) [%] | %Inh (CAMK1) [%] | %Inh (CAMK2A) [%] | %Inh (CAMK2B) [%] | %Inh (CAMK2D) [%] | %Inh (CAMK2G) [%] | %Inh (CAMK4) [%]
COc1ccc(Nc2nccc(N3CCC(NC(=O)Nc4cccc(C(C)=O)c4)C3)n2)cc1 (centres unmarked) [GSK1379731] | 0 | 13 | 40 | 0 | 37 | 0 | 0 | 1 | 11 | 0
Cc1cn2c(=O)cc(N3CCOCC3)nc2n1Cc1cccc(Cl)c1Cl [GSK2334006] | 4 | 40 | 14 | 30 | 12 | 0 | 0 | 10 | 32 | 0
COCCNC(=O)c1ccc(-c2cc(C(=O)NC3CC3)cc(F)c2C)cc1 [GW868318] | 51 | 5 | 10 | 0 | 14 | 7 | 10 | 8 | 13 | 7
O=C(Nc1n[nH]c2cc(-c3cccc(F)c3)ccc12)C1CC1 [SB-735464] | 0 | 0 | 22 | 0 | 31 | 19 | 1 | 0 | 27 | 0
CN(C(=O)c1ccc(-c2cc(-c3c[nH]nc3-c3ccccn3)ccn2)cc1)C1CCOCC1 [GW810083] | 0 | 41 | 20 | 0 | 0 | 0 | 0 | 0 | 17 | 20
